Hit rate of the full screen: of about 310,000 compounds, about 14,000 (4.5%) showed an effect of 50% or more. Effects have a minus sign here. The sample holds strong results, similar compounds and a random draw of the others, so the mix is not that of the screen.
biological target: human ether-à-go-go-related gene (hERG) potassium channel (human, UniProt Q12809); assay: primary screen, population patch clamp on CHO cells stably expressing hERG; higher = less effect of the substance
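Also: peak tail current of the secondary pulse compared with the same well before compound.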

Chain of human ether-à-go-go-related gene (hERG) potassium channel (Q12809 whole entry, looked up): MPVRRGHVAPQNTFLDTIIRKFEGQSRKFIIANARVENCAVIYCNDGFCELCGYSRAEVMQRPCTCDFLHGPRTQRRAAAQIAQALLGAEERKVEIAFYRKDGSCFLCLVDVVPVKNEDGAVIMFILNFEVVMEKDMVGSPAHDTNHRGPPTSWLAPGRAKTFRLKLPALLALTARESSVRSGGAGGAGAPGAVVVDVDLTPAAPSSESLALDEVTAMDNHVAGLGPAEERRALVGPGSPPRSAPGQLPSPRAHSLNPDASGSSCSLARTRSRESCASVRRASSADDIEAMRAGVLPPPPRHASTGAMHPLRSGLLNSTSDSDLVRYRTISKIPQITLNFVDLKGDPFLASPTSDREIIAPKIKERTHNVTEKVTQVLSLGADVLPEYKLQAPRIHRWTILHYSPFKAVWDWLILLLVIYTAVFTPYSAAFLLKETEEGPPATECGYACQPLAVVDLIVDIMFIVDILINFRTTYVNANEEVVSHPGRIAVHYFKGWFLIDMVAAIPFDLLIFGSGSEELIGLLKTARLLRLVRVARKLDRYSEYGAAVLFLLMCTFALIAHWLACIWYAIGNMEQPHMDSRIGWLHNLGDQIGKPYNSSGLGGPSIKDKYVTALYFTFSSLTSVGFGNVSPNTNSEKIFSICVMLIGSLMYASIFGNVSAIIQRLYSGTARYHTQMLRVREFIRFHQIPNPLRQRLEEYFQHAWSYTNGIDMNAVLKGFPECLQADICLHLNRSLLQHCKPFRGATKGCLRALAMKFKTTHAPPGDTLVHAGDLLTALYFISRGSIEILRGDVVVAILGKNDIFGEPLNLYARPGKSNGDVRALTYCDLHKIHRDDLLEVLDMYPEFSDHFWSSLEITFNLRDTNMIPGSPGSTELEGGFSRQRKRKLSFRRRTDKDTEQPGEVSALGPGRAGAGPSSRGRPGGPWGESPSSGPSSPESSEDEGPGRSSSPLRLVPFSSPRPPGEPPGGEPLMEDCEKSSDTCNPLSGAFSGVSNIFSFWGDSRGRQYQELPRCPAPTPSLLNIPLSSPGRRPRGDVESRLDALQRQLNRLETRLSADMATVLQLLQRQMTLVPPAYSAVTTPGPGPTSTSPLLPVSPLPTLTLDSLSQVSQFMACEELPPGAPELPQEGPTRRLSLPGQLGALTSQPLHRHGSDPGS

Point of comparison: `O=C(c1ccco1)N1CCN(c2ccnc3cc(Cl)ccc23)CC1`, “hERG current change (%, negative = inhibition) at 10uM” value -71.5%. Against it:
- O=C(O)c1cccc2c1C(=O)c1cc(Br)ccc1S2(=O)=O — higher, 20.2%
- Cc1ccc(S(=O)(=O)NCCS(=O)(=O)N2CCN(c3ccccc3)CC2)cc1 — higher, -1.5%
- CC(=O)c1nn(-c2cccc(Br)c2)cc1C(=O)c1ccc(Br)cc1 — higher, 12.7%
- O=C(NCCCN=C1NS(=O)(=O)c2ccccc21)c1ccc(S(=O)(=O)N2CCOCC2)cc1 — higher, 4.24%
- COCn1ccnc1C(O)(c1ccc(OC)cc1)c1ccc(OC)cc1 — higher, 9.69%
- O=C(O)CCC(NS(=O)(=O)c1ccc(N2CCCC2=O)cc1)C(=O)O (stereo not shown) — higher, -7.11%
- O=C(O)C(=O)O.O=C(c1ccncc1)N1CCN(C2CCCCC2)CC1 — higher, -23.4%
- O=C(O)C(=O)O.O=C(c1ccccc1)N1CCN(C2CCCCC2)CC1 — higher, -31.9%
- O=C(c1ccc(F)cc1)N1CCCC(c2ccccc2)C1 (stereo not shown) — higher, 15.8%
- O=C(O)C(=O)O.O=C(c1ccc(F)cc1)N1CCN(C2CCCCC2)CC1 — higher, -62.1%
- O=C(c1ccc(F)cc1)N1CCC(c2ccccc2)C1 (stereo not shown) — higher, 2.75%
- COc1cccc(C(=O)N2CCN(C3CCC(c4ccccc4)CC3)CC2)c1OC.O=C(O)C(=O)O (stereo not shown) — higher, -10.1%
- O=C(O)C(=O)O.O=C(c1ccccc1)N1CCN(C2CCCCCC2)CC1 — higher, -28.8%
- O=C(c1ccncc1)N1CCN(C(=O)c2ccncc2)CC1 — higher, 12%
- CC1CCC(N2CCN(C(=O)c3ccccc3F)CC2)CC1.O=C(O)C(=O)O (stereo not shown) — higher, -2.63%
- O=C(O)C(=O)O.O=C(c1ccccc1F)N1CCN(C2CCC(c3ccccc3)CC2)CC1 (stereo not shown) — higher, -60.5%
- O=C(O)C(=O)O.O=C(c1ccncc1)N1CCN(C2CCC(c3ccccc3)CC2)CC1 (stereo not shown) — higher, -63.4%
- O=C(O)C(=O)O.O=C(c1ccc(F)cc1)N1CCN(C2CCC(c3ccccc3)CC2)CC1 (stereo not shown) — lower, -76%
- O=C(CSc1nnc2ccccn12)NC(=O)NC1CCCC1 — higher, 13.4%
- O=C(O)C1C2C=CC(C2)C1C(=O)Nc1cccc(C(F)(F)F)c1 (stereo not shown) — higher, 8.95%
- CC(C)c1ccc(/C=C2\SC(N3CCCC3)=NC2=O)cc1 — higher, -37.1%
- CCOc1ccccc1OCCCC(=O)NNC(=O)c1nn(C)c(=O)c2ccccc12 — higher, -20.3%
- Cn1cnc(S(=O)(=O)Nc2ccccc2C(=O)NCC2CC2)c1 — higher, 13.7%
- Cc1ccc(C)c(NC(=S)NNc2ccc(F)cc2F)c1 — higher, 5.57%
- Cc1c(C)c2ccc(O[C@@H]3O[C@H](CO)[C@@H](O)[C@H](O)[C@H]3O)c(C)c2oc1=O — higher, 11.7%
- COc1ccc(NC(=O)c2ccc(Cl)c(S(=O)(=O)N3CCc4ccccc4C3)c2)cn1 — higher, -46.8%
- CCc1cc(C(c2cccc(OC)c2)N2CCOCC2)c(NC(=O)c2ccccc2)s1 (stereo not shown) — higher, -1.91%
- Cc1cc(NO)c(C(C)C)cc1N=O — higher, -2.87%
- O=C(NCCNC1CCC(c2ccccc2)CC1)c1ccc(F)cc1 (stereo not shown) — higher, -58.3%
- O=C(NCCNC1CCC(c2ccccc2)CC1)c1cccs1 (stereo not shown) — higher, -35.2%
- O=C(NC1CCN(C(=O)NCc2ccccc2)CC1)c1ccc(F)cc1 — higher, -15.8%
- C/C(=N\NC(=O)c1ccccn1)c1ccc(Cl)cc1 — higher, 5.74%
- Cc1cc2c(N=NC(=O)C3CC3c3ccccc3)c(O)[nH]c2cc1Br (stereo not shown) — higher, 0.687%
- Cc1ccc2[nH]c(O)c(N=NC(=O)CCc3ccccc3)c2c1Br — higher, 10.5%
- Cc1ccc2[nH]c(O)c(N=NC(=O)C3CC3c3ccccc3)c2c1Br (stereo not shown) — higher, -55.7%
- COC(=O)CCC(=O)OC1(C)C(=O)C2=CN(C3CCCC3)C(c3ccc(OC)cc3)=CC2=C(Br)C1=O (stereo not shown) — higher, -52.6%
- COC(=O)CCC(=O)OC1(C)C(=O)C2=CN(CC3CC3)C(c3ccc(OC)cc3)=CC2=C(Br)C1=O (stereo not shown) — higher, 4.74%
- COC(=O)CCC(=O)OC1(C)C(=O)C2=CN(C3CC3)C(c3ccc(OC)cc3)=CC2=C(Br)C1=O (stereo not shown) — higher, 14.4%
- COCCN1C=C2C(=O)C(C)(OC(=O)CCC(=O)OC)C(=O)C(Br)=C2C=C1c1ccc(OC)cc1 (stereo not shown) — higher, 7.96%
- COC(=O)CCC(=O)OC1(C)C(=O)C2=CN(Cc3ccccc3)C(c3ccc(OC)cc3)=CC2=C(Br)C1=O (stereo not shown) — higher, 2.01%
- COC(=O)CCC(=O)OC1(C)C(=O)C2=CN(Cc3ccc(OC)cc3)C(c3ccc(OC)cc3)=CC2=C(Br)C1=O (stereo not shown) — higher, -58.7%
- Cc1ccc(N2CCN(C3=NC(=O)/C(=C\c4cn[nH]c4-c4ccccc4)S3)CC2)cc1 — higher, 2.07%
- COc1ccc(C2/C=C\CN(C(=O)OCc3ccccc3)CC(=O)N2Cc2ccc(F)cc2)cc1 (stereo not shown) — higher, -26%
- CCOC(=O)Cc1cc(=O)c2c(=O)n(-c3ccccc3)[nH]c2[nH]1 — higher, 9.55%
- O=C(Oc1ccccc1)Oc1ccc2c(c1)oc(=O)c1ccccc12 — higher, 16.9%
- CN(C)C(N)=NCCC[C@H](N)C(=O)O.Cl — higher, 9.67%
- CC(=O)N1CCN(c2ccnc3cc(Cl)ccc23)CC1 — higher, -50.4%
- CC(=O)N1CCC(=NNc2ccnc3cc(Cl)ccc23)CC1 — higher, -22.2%
- Oc1ccc(N2CCN(c3ccnc4cc(Cl)ccc34)CC2)cc1 — higher, -22.7%
- O=C(c1ccco1)N1CCN(c2cccc(Cl)c2)CC1 — higher, -11.5%
- Clc1ccc2c(N3CCOCC3)ccnc2c1 — higher, -17.1%
- O=C(c1ccco1)N1CCN(c2ccc(Cl)cc2)CC1 — higher, -40.7%
- CC(C)(C)C(=O)N1CCN(c2ccnc3cc(Cl)ccc23)CC1 — lower, -73.9%
- Clc1ccc2c(N3CCNCC3)ccnc2c1 — higher, -41.9%
- COc1ccc(N2CCN(c3ccnc4cc(Cl)ccc34)CC2)cc1 — higher, -36.5%
- Clc1ccc2c(N3CCCC3)ccnc2c1 — higher, -65.2%
- CCCCOc1ccccc1C1NC(=O)NC(C)=C1C(=O)OCCOCC (stereo not shown) — higher, -8.27%
- COc1ccc(C2CC(c3ccccc3)Nc3nc(N)nn32)cc1 (stereo not shown) — higher, -25%
- Cc1ccc(S(=O)(=O)N2CCOCC2)cc1NC(=O)CSc1nnc(C2CC2)n1C1CC1 — higher, -7.36%
- Cc1nc2ccccc2n1-c1nc(-c2ccco2)cc(C(F)(F)F)n1 — higher, 5.46%
- CC(C)(C)OC(=O)CC[C@@H](C(=O)NCCCCCCCCCCC(=O)N1CCN(C(=O)OC(C)(C)C)CC1)n1cc(CCCCCNC(=O)OC(C)(C)C)nn1 — higher, 4.12%
- CCOC(=O)c1cc(-c2ccc3c(c2)OCCO3)nc2c1c(C)nn2CCC#N — higher, 3.85%
- CC(=O)c1ccc(NC(=O)CCCC(=O)c2ccccc2)cc1 — higher, 12.6%
- CO/N=C(\C(=O)O)c1csc(NN=C(C)C)n1 — higher, 16.2%
- COC(=O)c1nc2nc(C)cc(=O)n2[nH]1 — higher, 20.2%
- O=C(CSc1nnc(-c2cccnc2)n1Cc1ccco1)c1ccc2ccccc2c1 — higher, -45.6%
- NC(=O)C1CCN(Cc2nc3cc(Cl)ccc3c(=O)[nH]2)CC1 — higher, 5.22%
- CCC(=O)N1CCN(c2ccnc3cc(Cl)ccc23)CC1 — higher, -63.6%
- O=C(c1ccco1)N1CCN(Cc2nc3cc(Cl)ccc3c(=O)[nH]2)CC1 — higher, -61.8%
- CCOC(=O)N1CCC(=NNc2ccnc3cc(Cl)ccc23)CC1 — higher, -32.5%
- CCCCNC(=O)N1CCN(c2ccnc3cc(Cl)ccc23)CC1 — lower, -78.2%
- CCCC(=O)Nc1cc(Cl)ccc1N1CCN(C(=O)CC)CC1 — higher, -33.1%
- CCOC(=O)N1CCN(c2ccnc3cc(Cl)ccc23)CC1 — higher, -66%
- CCCCNC(=O)N1CCN(c2ccccc2OCC)CC1 — higher, -0.115%
- O=C(O)CSCC(=O)N1CCN(c2ccnc3cc(Cl)ccc23)CC1 — higher, 9.15%
- CCOC(=O)N1CCN(c2cc3nccnc3cc2F)CC1 — higher, -12.5%
- CC(=O)N1CCN(Cc2nc3cc(Cl)ccc3c(=O)[nH]2)CC1 — higher, -31.7%
- CCCCNC(=O)N1CCN(c2ncccn2)CC1 — higher, 3.43%
- Cc1ccc(-c2csc(NC(=O)c3ccco3)n2)cc1C — higher, -15.6%
- CC(=O)Nc1ccc(NC(=O)c2c(-c3ccccc3)noc2C)cn1 — higher, 15.9%
- c1ccc2c(C3=NNC(=NC4CC4)SC3)c[nH]c2c1 — higher, -20.1%
- CCN(CC)CCCNC(=O)c1cc(-c2ccc3c(c2)OCO3)on1 — higher, -18.8%
- O=C(NCc1cccs1)c1cc(-c2cccc(Cl)c2)on1 — higher, -16.1%
- O=C(NCCN1CCOCC1)c1cc(-c2cccc(Cl)c2)on1 — higher, -4.73%
- CCN(CC)CCCNC(=O)c1cc(-c2ccc(Cl)cc2)on1 — higher, -63.4%
- CCN(CC)CCCNC(=O)c1cc(-c2ccc(O)cc2)on1 — higher, -37.3%
- CCN(CC)CCCNC(=O)c1cc(-c2cccc(Cl)c2)on1 — higher, -60.7%

Reference: paper PMC4336329 (PLoS ONE, 2015)
